Source: PubChem BioAssay (NCATS)
Inconclusive results are not listed. Activity calls are given as the source filed them. The call rests on the fitted dose curve; in most records, active means well fitted inhibition curve with a large enough effect; inconclusive means small, poorly fitted or top-dose-only effect; inactive means flat fitted curve, though single readings scatter.

Experiment: P-glycoprotein substrates identified in KB-8-5-11 adenocarcinoma cell line, qHTS therapeutic library screen (AID 1346987); further: nearly all actives have a fitted effect of over 65% in size
Details: KB-8-5-11 (P-gp overexpressing) viability, CellTiter-Glo, 72 h; series mostly up to 44.5 µM
Summary of the method: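 Human cervical adenocarcinoma KB-8-5-11 cells, selected in colchicine to over-express P-gp and assayed without it, were exposed for 72 h to titrated compounds. An ATP-based luminescent viability signal gave AC50.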
On the % scale 0 is the no-effect control and ±100 the full control effect; potency means the concentration at half of the fitted maximal effect.

| SMILES | Potency | activity change, negative = cytotoxicity |
| --- | --- | --- |
| C=C[C@H]1[C@H](O[C@@H]2O[C@H](CO)[C@@H](O)[C@H](O)[C@H]2O)OC=C(C(=O)OC)[C@H]1CC(=O)O | inactive | – |
| COc1ccc2[nH]c3c(-c4cccc5ccccc45)nccc3c2c1 | 0.92 µM (active) | – |
| CC1=C(CCC(C)O[C@@H]2O[C@H](CO)[C@@H](O)[C@H](O)[C@H]2O)C(C)(C)CCC1=O (some centres undefined) | inactive | – |
| C[C@@H]1O[C@@H](O[C@@H]2[C@@H](O)[C@H](O[C@H]3CC[C@@]4(C)C(CC[C@]5(C)C4CC=C4[C@@H]6CC(C)(C)CC[C@]6(C(=O)O[C@@H]6O[C@H](CO)[C@@H](O)[C@H](O)[C@H]6O)CC[C@]45C)C3(C)C)O[C@H](C(=O)O)[C@H]2O)[C@H](O)[C@H](O)[C@H]1O (some centres undefined) | – | 7.63% [at 9.29 µM] (inactive) |
| CCCC1(c2ccccc2)NC(=O)N(CC(=O)N(C)Cc2c(F)cccc2Cl)C1=O (centres undefined) | inactive | – |
| C=CC(=O)Nc1cc(Nc2nccc(-c3c[nH]c4ccccc34)n2)c(OC)cc1N(C)CCN(C)C | 6.51 µM (active) | – |
| C[C@@H]1O[C@@H](O[C@H]2[C@H](O)[C@@H](O)[C@H](OC3CCC4(C)C5CCC(C)(C(CO)OC6OC(CO)C(O)C(O)C6O)CC5=CCC4C3(C)C)O[C@@H]2CO)[C@H](O)[C@H](O)[C@H]1O (some centres undefined) | inactive | – |
| O=C(c1ccc(/C=C/c2n[nH]c3ccccc23)cc1)N1CCNCC1 | 6.51 µM (active) | – |
| CCOc1cc2ncc(C#N)c(Nc3ccc(F)c(Cl)c3)c2cc1NC(=O)/C=C/CN(C)C | 3.26 µM (active) | – |
